# Key:
# Conditions in all cases: concentration: 1 μM, replicates: in singlicate; n = 1
# [1] = system: FGFR1
# [2] = system: FGFR2
# [3] = system: FGFR3
# [4] = system: FGFR4
# [5] = system: FGR
# [6] = system: FLT1
# [7] = system: FLT3-autoinhibited
# [8] = system: FLT3
# [9] = system: FLT4
# [10] = system: FRK
# [11] = system: FYN
# [12] = system: GAK
# [13] = system: T1, GCN2(Kin.Dom.2,S808G)
# T1 construct: gene EIF2AK4
# [14] = system: GRK1
# [15] = system: T2, GRK2
# T2 construct: gene ADRBK1
# [16] = system: T3, GRK3
# T3 construct: gene ADRBK2
# [17] = system: GRK4
# [18] = system: GRK7
# [19] = system: GSK3A
# [20] = system: GSK3B
# 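Also: KINOMEscan kinase panel screen.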
SMILES,%Inh [1],%Inh [2],%Inh [3],%Inh [4],%Inh [5],%Inh [6],%Inh [7],%Inh [8],%Inh [9],%Inh [10],%Inh [11],%Inh [12],%Inh [13],%Inh [14],%Inh [15],%Inh [16],%Inh [17],%Inh [18],%Inh [19],%Inh [20]
O=C(Nc1cccc(-c2nn3ccccc3c2-c2ccnc(Nc3cccc(C(F)(F)F)c3)n2)c1)c1c(F)cccc1F [GSK292658],0%,20%,9%,0%,92.5%,78%,5%,62%,36%,72%,56%,3%,10%,3%,0%,0%,15%,3%,5%,4%
COCCOCCOc1cc2ncc3c4ccc(C#N)cc4[nH]c3c2cc1OC,0%,25%,18%,4%,30%,17%,90.1%,99.5%,20%,16%,15%,99.3%,94.6%,29%,7%,0%,83%,0%,0%,0%
Cc1cccc(Nc2nc(N[C@H]3CCNC3)ncc2C(N)=O)c1.Cl [GSK2197149],0%,0%,3%,0%,82%,24%,82%,80%,9%,15%,43%,86%,25%,0%,0%,0%,78%,0%,0%,0%
Cl.Cl.NCC(NCc1ccc(-c2ccnc3[nH]ccc23)s1)c1ccccc1 (centres unmarked) [GSK1321565],4%,0%,19%,1%,23%,18%,12%,75%,5%,0%,0%,34%,0%,50%,0%,37%,82%,83%,0%,0%
O=c1[nH]cc(-c2ccc(N3CCOCC3)cc2)c2sc(-c3cn[nH]c3)cc12 [GSK2276055],0%,0%,21%,0%,0%,0%,11%,0%,0%,0%,31%,34%,0%,14%,9%,0%,0%,0%,97.7%,77%
Cl.NC(=O)c1cccc(Nc2nccc(Nc3ccc(Oc4c(Cl)cccc4Cl)c(Cl)c3)n2)c1 [GW659009],0%,0%,0%,0%,31%,0%,12%,33%,0%,7%,66%,59%,0%,0%,0%,39%,4%,0%,0%,0%
Cc1occc1-c1ncc(OC[C@@H](N)Cc2c[nH]c3ccccc23)cc1-c1ccc2[nH]nc(C)c2c1.O=C(O)C(F)(F)F [GSK682037],6%,0%,1%,0%,77%,11%,0%,0%,3%,57%,86%,82%,0%,3%,0%,0%,62%,43%,64%,55%
Fc1ccc(-c2ncn(C3CCNCC3)c2-c2ccnc(Oc3ccc(-c4ccccc4)cc3)n2)cc1 [SB-245391],19%,0%,0%,59%,17%,13%,1%,14%,5%,31%,20%,22%,18%,19%,12%,22%,0%,32%,0%,27%
Cc1ccc(C(=O)N2CC[C@@H](O)C2)cc1-n1c(C)cc(OCc2ccc(F)cc2F)c(Br)c1=O,80%,66%,21%,0%,0%,46%,0%,14%,0%,14%,21%,0%,0%,16%,0%,0%,0%,0%,0%,0%
COc1cc2c(cc1OCCN1CCNCC1)ncc1c3ccc(C#N)cc3[nH]c21,0%,16%,21%,0%,2%,6%,95.8%,98.5%,0%,0%,3%,99.3%,92.5%,3%,0%,34%,88%,0%,0%,26%
